Measured values taken from PubChem BioAssay (EPA / NIEHS).
Activity calls are given as the source filed them. How the source made its calls: active means hit-call score of the fitted dose curve at least 0.9, where 1 is the maximum; inactive means score below 0.9.

test: IUF_NPC2-5_viability_120hr: Viability Assessment at 120 hours in the Leibniz Research Institute for Environmental Medicine (IUF) Neural Progenitor Cell Migration and Differentiation Assay (NPC2-5) (AID 2284312)
Method: IUF_NPC2-5 is a cell-based, multiplexed assay that uses hNPC, a human primary neural progenitor cells, with measurements taken at 72 or 120 hours after chemical dosing in a 96-well plate. Human neural progenitor cells (hNPC) are generated from human fetal brain cortex at gestational week (GW) 16-19. In the neural progenitor cell migration and differentiation assay (NPC2-5), hNPCs grown as spheres are plated on an extracellular matrix and migrate and differentiate out of the sphere core. The processes radial glia migration, neuronal and oligodendrocyte migration as well as neuronal differentiation, neuronal morphology and oligodendrocyte differentiation are studied using automated phase contrast imaging and automated fluorescence imaging in combination with high content image analysis. In parallel, the cell viability is assessed using an alamar blue viability assay and the cytotoxicity using a lactate dehydrogenase dependent membrane integrity assay.IUF_NPC2-5_viability_120hr is one of 12 assay components measured from the IUF_NPC2-5 assay. It is designed to measure cell viability assessed as mitochondria-dependent reduction of resazurin to resorufin using the alamar blue viability assay. The viability is measured as a fluorescence signal (relative fluorescence unit) in a multiplate reader. Data from the IUF_NPC2-5_viability_120hr component was analyzed at the endpoint IUF-NPC2-5_viability_120hr in the positive analysis fitting direction relative to DMSO as the negative control and baseline of activity. Using a type of viability reporter, gain or loss-of-signal activity can be used to understand viability effects.
Culture protocol: After the cell expansion period the cells are cultured for up to four weeks in which they are passaged every week as described in 3.6. Between one to three days after passaging spheres at a size of 0.3 mm are picked for the test method. For the assessment of neural progenitor cell migration and differentiation, the spheres are plated on poly-D-lysine/laminin coated 96-well flat bottom plates in differentiation medium (N2) to initiate migration and differentiation. Thereby one 0.3 mm big sphere is plated in the middle of a well. The differentiation medium consists of DMEM and Ham's F12 at a ratio of 3 to 1 supplemented with 1% N2 and 1% penicillin and streptomycin. Within 5 days NPCs radially migrate out of the sphere core and differentiate into radial glia cells (nestin positive), neurons (TUBB3 positive), oligodendrocytes (O4 positive) and astrocytes (GFAP positive). Cultivation during the test method is performed at 37C and 5% CO2 at a ph of 7.2-7.6.Exposure: 0.3 mm big hNPC are plated in the already prepared test conditions. Exposure starts at day 0 of differentiation and is continued over five days of differentiation until the experiment is terminated. Cells are fed with fresh medium at day 3 of differentiation. Therefore, half of the test condition solution (e.g. solvent control or compound dilution) is replaced by freshly prepared test condition solution.Test Method: Migration distance and cytotoxicity is determined after 72 hours based on brightfield images of each well. The assay is terminated by the assessment of cell viability and cytotoxicity as well as cell fixation after 120 h. Immunocytochemistry is performed for Hoechst positive nuclei, TUBB3 positive neurons and O4 positive oligodendrocytes. On the ICC images, migration after 120 hours, neuronal and oligodendrocyte number, neuronal morphology and neuron/oligodendrocyte specific migration is assessed. immunocytochemical staining (ICC) generates an image for each sphere. The plates are scanned using an automated high content imaging device and all nuclei and their positions are determined automatically based on their intensity and size. Images are imported to the Omnisphero software to run the image analysis that measures the following endpoints. The method is set up for 8 test conditions including 7 compound concentrations and one SC. […]

Row | SMILES | AC50 | outcome
1 | COC(=O)Nc1nc2ccccc2[nH]1 | 12.5 µM (active) | –
2 | CCC[CH2][Sn]([Cl])([CH2]CCC)[CH2]CCC | 0.393 µM (active) | –
3 | CCCCOC(=O)c1ccccc1C(=O)OCc1ccccc1 | – | inactive
4 | [O-][Cl+]O | – | inactive
5 | CNC(=O)Oc1cccc2c1OC(C)(C)C2 | – | inactive
6 | CC(C)COC(=O)c1ccccc1C(=O)OCC(C)C | – | inactive
7 | CC(C)(C)C(O)(CCc1ccc(Cl)cc1)Cn1cncn1 (stereo not given) | – | inactive
8 | COP(=S)(OC)SCN1C(=O)c2ccccc2C1=O | – | inactive
9 | OCCOCCO | – | inactive
10 | O=P(OCCCl)(OCCCl)OCCCl | – | inactive
